Assay results taken from the supplement of paper PMC11732987, “Enantioselective OTUD7B fragment discovery through chemoproteomics screening and high-throughput optimisation” (Communications Chemistry, 2025).

Legend:
Test in all cases: log2 ratio of Biotin-Ahx-Ub-VS probe labelling (fragment/DMSO); higher = less target engagement (more negative = stronger competition), active = hit call of the paper (q ≤ 0.05, log2 ratio ≤ -1)
Settings in all cases: compound concentration: 200 uM; treatment time: 3 h
USP34 = USP34 (UniProt Q70CQ2)
Outline: (§1)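 HEK293T lysate in Tris/CHAPS/IGEPAL buffer with protease inhibitors (495 µg per sample) was given fragment at 200 µM or vehicle for 3 h, in triplicate. It then received Biotin-Ahx-Ub-VS at 0.5 µM final for 1 h. Labelled DUBs were NeutrAvidin-enriched, digested with LysC and trypsin, and run by diaPASEF LC-MS/MS. Values are average log2 fragment/vehicle ratios by unpaired t-test on global-median-normalised Spectronaut quantities of proteins with ≥2 unique peptides.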

USP36 = target: T1, USP36 (UniProt Q9P275)
T1 sequence (whole entry): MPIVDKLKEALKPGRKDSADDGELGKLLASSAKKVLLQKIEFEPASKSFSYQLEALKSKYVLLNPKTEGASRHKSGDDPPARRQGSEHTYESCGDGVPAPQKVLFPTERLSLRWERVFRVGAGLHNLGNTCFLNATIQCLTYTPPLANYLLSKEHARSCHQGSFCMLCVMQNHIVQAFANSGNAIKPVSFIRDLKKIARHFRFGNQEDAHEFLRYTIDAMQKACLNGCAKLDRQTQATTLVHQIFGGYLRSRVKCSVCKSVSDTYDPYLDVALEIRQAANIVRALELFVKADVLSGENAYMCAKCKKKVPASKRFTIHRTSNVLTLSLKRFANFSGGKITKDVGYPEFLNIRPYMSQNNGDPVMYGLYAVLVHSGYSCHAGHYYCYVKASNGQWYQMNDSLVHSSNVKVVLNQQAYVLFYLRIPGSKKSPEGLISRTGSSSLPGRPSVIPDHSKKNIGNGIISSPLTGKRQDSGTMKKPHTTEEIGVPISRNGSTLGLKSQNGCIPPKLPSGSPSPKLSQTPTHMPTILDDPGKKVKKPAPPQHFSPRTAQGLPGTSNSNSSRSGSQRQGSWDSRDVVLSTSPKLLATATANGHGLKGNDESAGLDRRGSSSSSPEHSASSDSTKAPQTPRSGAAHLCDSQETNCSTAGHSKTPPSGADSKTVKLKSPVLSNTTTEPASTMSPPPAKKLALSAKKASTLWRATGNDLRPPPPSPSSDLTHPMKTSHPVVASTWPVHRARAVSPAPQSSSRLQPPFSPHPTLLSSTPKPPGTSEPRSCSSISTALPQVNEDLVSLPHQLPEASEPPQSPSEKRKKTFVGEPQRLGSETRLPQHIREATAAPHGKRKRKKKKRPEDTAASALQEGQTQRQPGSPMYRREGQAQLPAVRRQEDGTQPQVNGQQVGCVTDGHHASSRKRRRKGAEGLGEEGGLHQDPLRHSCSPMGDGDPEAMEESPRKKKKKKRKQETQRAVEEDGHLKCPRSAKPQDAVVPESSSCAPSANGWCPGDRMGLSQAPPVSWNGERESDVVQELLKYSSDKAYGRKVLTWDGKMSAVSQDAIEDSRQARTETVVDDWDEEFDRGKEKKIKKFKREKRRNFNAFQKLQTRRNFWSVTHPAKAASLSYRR
Outline: as §1

USP38 = target: T2, USP38 (UniProt Q8NB14)
T2 sequence (whole entry): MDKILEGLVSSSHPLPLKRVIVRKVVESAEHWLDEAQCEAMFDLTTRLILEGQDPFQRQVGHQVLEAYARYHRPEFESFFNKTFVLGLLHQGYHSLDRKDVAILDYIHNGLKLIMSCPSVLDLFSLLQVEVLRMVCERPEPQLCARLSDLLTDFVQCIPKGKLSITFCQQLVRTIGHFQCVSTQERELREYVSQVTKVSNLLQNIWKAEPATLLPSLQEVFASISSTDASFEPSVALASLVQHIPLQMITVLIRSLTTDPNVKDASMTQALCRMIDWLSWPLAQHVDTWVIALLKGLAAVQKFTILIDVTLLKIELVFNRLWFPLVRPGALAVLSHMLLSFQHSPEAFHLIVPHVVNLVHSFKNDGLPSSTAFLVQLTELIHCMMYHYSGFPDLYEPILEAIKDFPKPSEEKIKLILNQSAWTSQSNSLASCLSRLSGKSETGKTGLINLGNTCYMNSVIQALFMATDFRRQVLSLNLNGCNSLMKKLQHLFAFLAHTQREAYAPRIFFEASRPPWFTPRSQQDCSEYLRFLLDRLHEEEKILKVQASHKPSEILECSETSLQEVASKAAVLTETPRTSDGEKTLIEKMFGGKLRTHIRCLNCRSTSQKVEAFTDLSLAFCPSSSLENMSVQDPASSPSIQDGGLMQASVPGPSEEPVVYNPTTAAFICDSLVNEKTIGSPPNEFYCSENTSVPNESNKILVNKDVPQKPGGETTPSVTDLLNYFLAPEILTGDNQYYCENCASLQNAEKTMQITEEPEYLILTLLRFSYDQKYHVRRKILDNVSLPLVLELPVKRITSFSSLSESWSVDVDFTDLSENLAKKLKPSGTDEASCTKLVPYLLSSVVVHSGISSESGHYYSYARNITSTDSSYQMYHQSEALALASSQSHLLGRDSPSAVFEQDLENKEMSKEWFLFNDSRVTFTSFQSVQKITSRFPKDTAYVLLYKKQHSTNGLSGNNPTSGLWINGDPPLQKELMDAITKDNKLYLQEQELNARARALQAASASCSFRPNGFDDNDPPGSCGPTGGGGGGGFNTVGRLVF
Outline: as §1

USP39 = target: T3, USP39 (UniProt Q53GS9)
T3 sequence (whole entry): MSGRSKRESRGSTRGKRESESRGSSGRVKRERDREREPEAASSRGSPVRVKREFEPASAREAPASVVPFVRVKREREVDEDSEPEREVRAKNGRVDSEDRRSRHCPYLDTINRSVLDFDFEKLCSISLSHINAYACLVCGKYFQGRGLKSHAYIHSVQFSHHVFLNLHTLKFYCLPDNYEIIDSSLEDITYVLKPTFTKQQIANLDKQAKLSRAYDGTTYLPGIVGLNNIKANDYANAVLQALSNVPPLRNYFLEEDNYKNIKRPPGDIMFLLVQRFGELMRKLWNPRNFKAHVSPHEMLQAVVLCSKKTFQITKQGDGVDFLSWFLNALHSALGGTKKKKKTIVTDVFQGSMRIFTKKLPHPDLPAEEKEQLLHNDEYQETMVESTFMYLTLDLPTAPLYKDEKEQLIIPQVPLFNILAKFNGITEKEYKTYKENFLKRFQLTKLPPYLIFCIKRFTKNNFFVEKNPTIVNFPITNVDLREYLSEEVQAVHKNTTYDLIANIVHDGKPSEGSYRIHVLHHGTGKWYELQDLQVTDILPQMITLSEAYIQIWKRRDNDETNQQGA
Outline: as §1

USP4 = target: T4, USP4 (UniProt Q13107)
T4 sequence (whole entry): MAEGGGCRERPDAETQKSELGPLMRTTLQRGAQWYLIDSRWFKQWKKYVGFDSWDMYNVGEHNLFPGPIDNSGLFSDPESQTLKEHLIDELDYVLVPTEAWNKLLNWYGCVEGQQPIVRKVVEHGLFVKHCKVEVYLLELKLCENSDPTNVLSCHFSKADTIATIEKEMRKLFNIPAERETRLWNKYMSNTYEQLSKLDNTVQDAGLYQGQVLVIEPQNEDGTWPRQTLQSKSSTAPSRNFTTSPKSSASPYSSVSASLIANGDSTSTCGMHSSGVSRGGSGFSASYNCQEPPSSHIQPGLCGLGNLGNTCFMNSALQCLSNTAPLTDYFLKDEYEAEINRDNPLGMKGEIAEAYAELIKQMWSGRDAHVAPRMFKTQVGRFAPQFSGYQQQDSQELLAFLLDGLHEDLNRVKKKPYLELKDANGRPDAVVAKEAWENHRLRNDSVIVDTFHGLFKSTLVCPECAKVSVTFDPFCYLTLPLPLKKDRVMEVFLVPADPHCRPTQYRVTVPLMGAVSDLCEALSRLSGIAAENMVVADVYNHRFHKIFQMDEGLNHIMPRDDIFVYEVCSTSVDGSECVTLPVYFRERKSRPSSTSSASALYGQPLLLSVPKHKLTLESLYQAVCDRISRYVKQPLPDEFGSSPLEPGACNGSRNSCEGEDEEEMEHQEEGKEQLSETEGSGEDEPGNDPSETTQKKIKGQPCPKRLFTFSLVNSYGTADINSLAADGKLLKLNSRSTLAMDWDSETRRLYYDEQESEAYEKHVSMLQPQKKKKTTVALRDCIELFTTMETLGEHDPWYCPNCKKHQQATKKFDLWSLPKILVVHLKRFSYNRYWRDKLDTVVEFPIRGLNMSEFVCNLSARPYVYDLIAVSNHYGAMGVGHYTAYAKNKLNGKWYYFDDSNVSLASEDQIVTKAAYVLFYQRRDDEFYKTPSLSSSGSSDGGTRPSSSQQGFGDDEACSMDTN
Outline: as §1

Measured: log2 ratio of Biotin-Ahx-Ub-VS probe labelling

Sequence of USP34 (Q70CQ2 whole entry, the tested form may be a part): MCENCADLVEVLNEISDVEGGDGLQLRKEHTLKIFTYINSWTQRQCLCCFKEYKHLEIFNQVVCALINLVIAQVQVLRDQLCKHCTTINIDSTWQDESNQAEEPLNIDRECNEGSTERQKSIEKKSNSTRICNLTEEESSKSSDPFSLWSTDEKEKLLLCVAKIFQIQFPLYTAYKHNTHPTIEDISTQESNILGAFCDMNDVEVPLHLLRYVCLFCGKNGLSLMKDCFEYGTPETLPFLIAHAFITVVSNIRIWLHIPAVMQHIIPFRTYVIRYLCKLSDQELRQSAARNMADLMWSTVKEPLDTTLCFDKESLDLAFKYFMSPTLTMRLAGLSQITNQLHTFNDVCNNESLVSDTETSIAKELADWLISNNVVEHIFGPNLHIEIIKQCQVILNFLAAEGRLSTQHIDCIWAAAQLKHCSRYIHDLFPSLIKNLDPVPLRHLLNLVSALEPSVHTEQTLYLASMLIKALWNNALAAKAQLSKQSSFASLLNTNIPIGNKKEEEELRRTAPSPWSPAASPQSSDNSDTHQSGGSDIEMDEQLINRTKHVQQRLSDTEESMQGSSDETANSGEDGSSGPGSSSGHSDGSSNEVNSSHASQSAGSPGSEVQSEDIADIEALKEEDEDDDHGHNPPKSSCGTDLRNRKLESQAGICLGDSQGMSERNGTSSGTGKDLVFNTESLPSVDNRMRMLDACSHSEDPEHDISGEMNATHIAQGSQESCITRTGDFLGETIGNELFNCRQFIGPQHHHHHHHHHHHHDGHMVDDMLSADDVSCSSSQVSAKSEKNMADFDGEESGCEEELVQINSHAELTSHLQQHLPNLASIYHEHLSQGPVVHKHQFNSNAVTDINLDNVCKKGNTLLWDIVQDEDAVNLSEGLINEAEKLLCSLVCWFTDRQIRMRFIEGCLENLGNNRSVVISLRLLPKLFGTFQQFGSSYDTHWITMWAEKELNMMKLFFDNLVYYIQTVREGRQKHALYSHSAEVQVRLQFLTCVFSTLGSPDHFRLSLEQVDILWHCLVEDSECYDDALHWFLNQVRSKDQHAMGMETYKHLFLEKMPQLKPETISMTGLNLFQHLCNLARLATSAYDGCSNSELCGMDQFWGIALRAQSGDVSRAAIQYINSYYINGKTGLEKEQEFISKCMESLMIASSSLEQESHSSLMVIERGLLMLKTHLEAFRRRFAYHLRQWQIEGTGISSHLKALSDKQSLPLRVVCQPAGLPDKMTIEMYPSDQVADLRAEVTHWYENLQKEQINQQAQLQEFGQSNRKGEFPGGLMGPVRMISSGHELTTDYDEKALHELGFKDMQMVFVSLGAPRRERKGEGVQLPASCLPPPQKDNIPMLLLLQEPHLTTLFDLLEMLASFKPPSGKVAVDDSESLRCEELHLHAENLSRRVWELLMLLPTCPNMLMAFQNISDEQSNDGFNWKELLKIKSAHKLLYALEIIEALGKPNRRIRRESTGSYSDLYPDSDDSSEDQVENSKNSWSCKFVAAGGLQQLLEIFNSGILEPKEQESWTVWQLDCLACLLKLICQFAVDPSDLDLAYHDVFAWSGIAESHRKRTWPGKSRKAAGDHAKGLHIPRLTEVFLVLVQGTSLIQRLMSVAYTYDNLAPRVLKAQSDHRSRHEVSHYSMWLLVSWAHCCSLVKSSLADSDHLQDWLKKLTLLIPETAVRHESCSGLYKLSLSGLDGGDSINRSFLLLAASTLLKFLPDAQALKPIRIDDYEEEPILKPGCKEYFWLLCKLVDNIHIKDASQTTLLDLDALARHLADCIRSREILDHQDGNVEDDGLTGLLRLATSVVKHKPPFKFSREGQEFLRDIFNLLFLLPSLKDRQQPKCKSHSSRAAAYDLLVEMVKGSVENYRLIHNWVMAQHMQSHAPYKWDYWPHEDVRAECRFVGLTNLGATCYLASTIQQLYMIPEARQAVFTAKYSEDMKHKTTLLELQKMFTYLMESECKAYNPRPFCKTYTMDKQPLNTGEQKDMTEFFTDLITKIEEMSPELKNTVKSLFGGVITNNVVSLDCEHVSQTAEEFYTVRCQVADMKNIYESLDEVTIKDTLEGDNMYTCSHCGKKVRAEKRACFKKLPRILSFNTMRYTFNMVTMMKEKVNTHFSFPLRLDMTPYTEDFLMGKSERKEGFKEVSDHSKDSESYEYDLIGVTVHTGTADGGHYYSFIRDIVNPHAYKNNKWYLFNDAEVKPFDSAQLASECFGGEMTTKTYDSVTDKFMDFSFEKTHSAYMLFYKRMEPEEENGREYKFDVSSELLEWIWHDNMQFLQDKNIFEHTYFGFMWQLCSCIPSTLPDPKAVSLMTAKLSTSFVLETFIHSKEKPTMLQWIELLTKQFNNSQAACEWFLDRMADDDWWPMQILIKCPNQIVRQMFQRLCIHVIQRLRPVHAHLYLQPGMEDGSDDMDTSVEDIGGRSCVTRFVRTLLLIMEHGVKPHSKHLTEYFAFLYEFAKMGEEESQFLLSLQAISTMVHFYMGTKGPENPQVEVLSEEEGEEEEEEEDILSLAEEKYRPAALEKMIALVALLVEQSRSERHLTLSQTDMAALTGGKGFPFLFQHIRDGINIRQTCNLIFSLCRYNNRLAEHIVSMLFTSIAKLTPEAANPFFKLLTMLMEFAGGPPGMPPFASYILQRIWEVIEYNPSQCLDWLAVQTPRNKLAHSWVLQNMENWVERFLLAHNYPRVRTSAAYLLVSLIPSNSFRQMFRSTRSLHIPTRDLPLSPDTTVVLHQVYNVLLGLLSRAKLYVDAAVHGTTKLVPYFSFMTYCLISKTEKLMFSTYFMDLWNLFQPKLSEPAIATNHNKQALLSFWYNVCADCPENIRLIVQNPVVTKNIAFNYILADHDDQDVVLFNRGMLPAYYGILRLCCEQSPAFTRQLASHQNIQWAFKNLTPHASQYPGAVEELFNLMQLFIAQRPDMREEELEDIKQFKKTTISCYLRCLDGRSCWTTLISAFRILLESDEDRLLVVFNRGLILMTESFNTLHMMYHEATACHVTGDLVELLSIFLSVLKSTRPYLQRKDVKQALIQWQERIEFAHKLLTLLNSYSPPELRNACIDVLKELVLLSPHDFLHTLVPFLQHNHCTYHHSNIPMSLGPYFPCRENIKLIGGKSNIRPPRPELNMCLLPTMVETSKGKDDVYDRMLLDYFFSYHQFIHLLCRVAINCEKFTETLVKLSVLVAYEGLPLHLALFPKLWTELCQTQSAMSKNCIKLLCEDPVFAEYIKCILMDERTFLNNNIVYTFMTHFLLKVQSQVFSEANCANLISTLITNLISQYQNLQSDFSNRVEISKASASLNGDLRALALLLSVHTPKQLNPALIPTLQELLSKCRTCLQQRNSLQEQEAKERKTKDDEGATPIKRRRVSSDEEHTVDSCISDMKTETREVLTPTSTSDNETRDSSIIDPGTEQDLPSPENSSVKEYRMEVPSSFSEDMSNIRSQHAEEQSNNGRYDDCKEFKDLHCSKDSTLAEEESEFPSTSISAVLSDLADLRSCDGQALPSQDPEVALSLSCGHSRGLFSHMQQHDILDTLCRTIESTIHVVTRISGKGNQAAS

Cc1c(NC(=O)CCl)c(=O)n(-c2ccccc2)n1C
inactive: USP34 -0.0386 | USP36 -0.0835 | USP38 -0.177 | USP39 -0.16 | USP4 0.0206
